Assay results from the antibiotic and cytotoxicity screens of Wong et al. (2023).
About 1,500 (3.8%) of roughly 39,000 compounds were called active. The sample holds actives, similar compounds and a random draw of the others, so the mix is not that of the screen.

Each molecule was assayed on HSkMC (human skeletal muscle cells) (assay: cytotoxicity call (relative viability < 0.9)). Conditions: 10 µM.

| SMILES | cytotoxicity call |
| --- | --- |
| C[C@@H]1CCCCO[C@@H](CN(C)Cc2ccc(C(F)(F)F)cc2)[C@@H](C)CN([C@H](C)CO)C(=O)c2cc(NS(=O)(=O)c3ccccc3)ccc2O1 | inactive |
| C[C@H](CO)N1C[C@H](C)[C@@H](CN(C)Cc2ccc(Cl)c(Cl)c2)Oc2c(NC(=O)Nc3ccc(F)cc3)cccc2C1=O | active |
| COc1ccc(NC(=O)N2C[C@H](O)COC[C@H]3O[C@H](CC(=O)NCc4ccccc4OC)CC[C@@H]32)cc1 | inactive |
| C[C@@H]1CCCCO[C@@H](CN(C)CC2CCCCC2)[C@H](C)CN([C@@H](C)CO)C(=O)c2cc(NC(=O)Nc3ccc(F)cc3)ccc2O1 | inactive |
| C=CC[C@@H](CC(=O)N(CCO)Cc1ccccc1)C(=O)NC[C@H](OC(=O)[C@@H](CC=C)Cc1ccc(F)cc1)c1ccccc1 | active |
| C[C@@H]1CN([C@H](C)CO)C(=O)c2ccccc2-c2ccccc2CO[C@@H]1CN(C)Cc1ccc(Cl)c(Cl)c1 | inactive |
| C[C@H](CO)N1C[C@H](C)[C@@H](CN(C)S(=O)(=O)c2cn(C)cn2)OCc2ccccc2-c2ccccc2C1=O | inactive |
| C[C@H]1CN([C@@H](C)CO)C(=O)c2cc(NC(=O)Nc3ccc(F)cc3)ccc2O[C@@H]1CN(C)C(=O)Nc1ccc(C(F)(F)F)cc1 | inactive |
| C[C@@H]1CN([C@@H](C)CO)C(=O)c2cc(NC(=O)Nc3ccc(F)cc3)ccc2O[C@@H]1CN(C)Cc1ccc(Oc2ccccc2)cc1 | active |
| O=C(C[C@H]1CC[C@@H]2[C@H](COC[C@H](O)CN2Cc2ccccc2F)O1)N[C@H]1CCN(Cc2ccccc2)C1 | inactive |
| CCOC(=O)C1=CC(OC(CC)CC)C(NC(C)=O)C(N)C1.O=P(O)(O)O (centres undefined) | inactive |
| O=C(C[C@@H]1CC[C@H]2[C@@H](COC[C@@H](O)CN2S(=O)(=O)c2ccc(Cl)cc2)O1)NCCN1CCCC1 | inactive |
| C[C@H](CO)N1C[C@H](C)[C@H](CN(C)Cc2ccc(C(=O)Nc3ccccc3N)cc2)Oc2ccc(NC(=O)Nc3ccc(C(F)(F)F)cc3)cc2C1=O | active |
| COc1cc2nc(N3CCCN(Cc4ccccc4)CC3)nc(Nc3ccc(F)c(Cl)c3)c2cc1OC | active |
| Cc1ccc(S(=O)(=O)N(C)C[C@@H]2Oc3ccc(NC(=O)Nc4ccc(C(F)(F)F)cc4)cc3C(=O)N([C@@H](C)CO)C[C@@H]2C)cc1 | inactive |
| COCC#Cc1cnc2c(c1)C(=O)N([C@H](C)CO)C[C@@H](C)[C@@H](CN(C)C(=O)c1cnccn1)O2 | inactive |
| CC(/C=C/C(=O)NO)=C\c1ccccc1OCc1cn(C[C@@H]2CCCN2S(=O)(=O)c2ccc(C)cc2)nn1 | inactive |
| CC1(C)C=Cc2c(nc3ccccc3c2NCc2ccccc2)C1 | inactive |
| C[C@@H]1CN([C@@H](C)CO)C(=O)c2cccc(NC(=O)c3cnccn3)c2O[C@@H]1CN(C)S(=O)(=O)c1ccc(Cl)cc1 | inactive |
| C[C@H]1CN([C@@H](C)CO)C(=O)Cc2cc(NS(=O)(=O)c3cccs3)ccc2O[C@H]1CN(C)Cc1ccc(Cl)c(Cl)c1 | active |

| SMILES | cytotoxicity call |
| --- | --- |
| C[C@@H]1CN([C@@H](C)CO)C(=O)c2cc(NC(=O)C3CCCCC3)ccc2O[C@@H]1CN(C)Cc1ccc(-c2ccccc2)cc1 | active |
| C[C@H]1CN([C@@H](C)CO)C(=O)c2cccc(NC(=O)Nc3ccccc3)c2O[C@@H]1CN(C)C(=O)Nc1ccc(C(F)(F)F)cc1 | inactive |
| COc1ccc([C@H]2CC=CC[C@H](C)Oc3ccccc3C(=O)N(C)[C@H](Cc3ccccc3)C(=O)N2)c(OC)c1 | inactive |
| C[C@@H]1CN([C@@H](C)CO)C(=O)c2cccc(NS(=O)(=O)c3ccc(Cl)cc3)c2O[C@H]1CN(C)Cc1ccc(-c2ccccc2)cc1 | inactive |
| C[C@@H]1CN([C@@H](C)CO)C(=O)c2cc(NC(=O)Nc3ccccc3)ccc2O[C@H]1CN(C)Cc1ccc(-c2ccccc2)cc1 | inactive |
| C[C@@H]1CN([C@H](C)CO)C(=O)Cc2cc(NC(=O)Nc3ccccc3)ccc2O[C@H]1CN(C)Cc1ccc(C(F)(F)F)cc1 | active |
| C[C@@H]1CN([C@H](C)CO)C(=O)c2cc(NC(=O)CCC(F)(F)F)ccc2O[C@@H](C)CCCCO[C@@H]1CN(C)Cc1ccc(Cl)c(Cl)c1 | active |
| C[C@@H]1CN([C@@H](C)CO)S(=O)(=O)c2ccc(C#CC3(O)CCCC3)cc2O[C@H]1CN(C)C(=O)Nc1ccc(F)cc1 | inactive |
| CC(=O)OCC(=O)C12OC3(CCCC3)OC1CC1C3CCC4=CC(=O)C=CC4(C)C3(F)C(O)CC12C (centres undefined) | inactive |
| C[C@@H]1CN([C@@H](C)CO)C(=O)Cc2cc(NS(=O)(=O)c3ccc(Cl)cc3)ccc2O[C@@H]1CN(C)Cc1ccc(C(F)(F)F)cc1 | active |
| Cc1noc(C)c1S(=O)(=O)Nc1ccc2c(c1)C(=O)N([C@@H](C)CO)C[C@@H](C)[C@@H](CN(C)C(=O)Nc1ccc(C(F)(F)F)cc1)OCCCC[C@@H](C)O2 | inactive |
| O=C(C[C@H]1C[C@H]2c3cc(NC(=O)C4CCOCC4)ccc3O[C@H]2[C@H](CO)O1)NCc1ccc2c(c1)OCO2 | inactive |
| O=C(C[C@H]1C[C@H]2c3cc(NC(=O)c4ccc5c(c4)OCO5)ccc3O[C@H]2[C@H](CO)O1)NCc1ccc(Oc2ccccc2)cc1 | active |
| Cc1ccc(-c2ccc3c(c2)O[C@@H](CN(C)C(=O)NC(C)C)[C@@H](C)CN([C@H](C)CO)S3(=O)=O)cc1 | inactive |
| O=C(CN1CCOCC1)N[C@@H]1CC[C@@H](CCNC(=O)C2CCC2)O[C@@H]1CO | inactive |
| C[C@@H]1CCCCO[C@H](CN(C)C(=O)NC2CCCCC2)[C@H](C)CN([C@H](C)CO)C(=O)c2cc(NC(=O)c3ccncc3)ccc2O1 | inactive |
| OCc1ncc[nH]1 | inactive |
| C[C@H](CO)N1C[C@H](C)[C@H](CN(C)Cc2ccc(-c3ccccc3)cc2)Oc2ccc(NS(=O)(=O)c3ccccc3)cc2CC1=O | inactive |
| CC(C)NC(=O)Nc1cccc2c1O[C@H](CN(C)Cc1ccc(C(=O)O)cc1)[C@H](C)CN([C@@H](C)CO)C2=O | inactive |
| COc1ccc2c3c([nH]c2c1)[C@@H](CO)N(CC1CCCC1)C[C@]13CCN(CC1)C(=O)Nc1cccc(c1)F | inactive |

| SMILES | cytotoxicity call |
| --- | --- |
| C[C@H](CO)N1C[C@H](C)[C@@H](CN(C)C(=O)Nc2ccc(C(F)(F)F)cc2)Oc2ncc(-c3ccc(C#N)cc3)cc2C1=O | inactive |
| O=C(Oc1cccc2cccnc12)c1ccccc1 | inactive |
| CC(C)(C)S(=O)N1Cc2cc(C(=O)NCc3ccc4c(c3)OCO4)nc(-c3cccc(C#CCC4CCCC4)c3)c2[C@H]1CCO (some centres undefined) | inactive |
| Cc1noc(C)c1S(=O)(=O)Nc1ccc2c(c1)C(=O)N([C@@H](C)CO)C[C@H](C)[C@H](CN(C)Cc1ccc(Cl)c(Cl)c1)OCCCC[C@@H](C)O2 | inactive |
| COCCOC(=O)N1C(=O)[C@@]2(c3cc(C#Cc4ccc(OC)cc4)ccc31)[C@H](C(=O)N1CCc3cc(OC)c(OC)cc3C1)[C@H]1C(=O)O[C@H](c3ccccc3)[C@H](c3ccccc3)N1[C@@H]2c1ccc(OCCO)cc1 | inactive |
| COc1ccccc1-c1cccc(-c2nc(C(=O)Nc3nccs3)cc3c2[C@H](CCO)N(C(=O)CC2CC2)C3)c1 | inactive |
| C[C@@H]1CN([C@@H](C)CO)C(=O)c2cccc(NC(=O)c3ccc(-c4nccs4)cc3)c2O[C@@H]1CN(C)Cc1ccc(C(F)(F)F)cc1 | inactive |
| C[C@@H]1CN([C@@H](C)CO)C(=O)Cc2cc(NC(=O)Nc3ccc(F)cc3)ccc2O[C@@H]1CN(C)Cc1ccc(Oc2ccccc2)cc1 | inactive |
| COc1ccc(NC(=O)Nc2ccc3c(c2)CC(=O)N([C@@H](C)CO)C[C@@H](C)[C@H](CN(C)Cc2ccc(Oc4ccccc4)cc2)O3)cc1 | active |
| COc1ccc(C#Cc2ccc3c(c2)[C@]2(C(=O)N3)[C@H](C(N)=O)[C@H]3C(=O)O[C@H](c4ccccc4)[C@H](c4ccccc4)N3[C@@H]2c2ccc(OCCO)cc2)cc1 | inactive |
| O=c1[nH]c(=O)n([C@H]2C[C@H](O)[C@@H](CO)O2)cc1C(F)(F)F | inactive |
| COC1C(OC(N)=O)C(O)C(Oc2ccc3c([O-])c(NC(=O)c4ccc(O)c(CC=C(C)C)c4)c(=O)oc3c2C)OC1(C)C.[Na+] (centres undefined) | inactive |
| C[C@H](CO)N1C[C@H](C)[C@@H](CN(C)C(=O)NC2CCCCC2)Oc2c(NC(=O)C3CC3)cccc2C1=O | inactive |
| CC(C)NC(=O)N(C)C[C@H]1Oc2ccc(NS(=O)(=O)c3cn(C)cn3)cc2C(=O)N([C@H](C)CO)C[C@@H]1C | inactive |
| Cc1cccc[n+]1C | inactive |
| Cc1ccc(F)cc1NC(=O)[C@@H](C)N | inactive |
| C[C@@H]1CCCCO[C@H](CN(C)C(=O)Nc2ccc3c(c2)OCO3)[C@H](C)CN([C@H](C)CO)C(=O)c2cc(NS(=O)(=O)c3cccs3)ccc2O1 | inactive |
| C[C@@H]1CN([C@H](C)CO)C(=O)c2cc(NC(=O)Nc3ccc(C(F)(F)F)cc3)ccc2O[C@H]1CN(C)C(=O)Nc1ccc(F)cc1 | inactive |
| COc1ccc(NC(=O)N(C)C[C@@H]2Oc3c(NC(=O)c4cc(C)nn4C)cccc3C(=O)N([C@H](C)CO)C[C@H]2C)cc1 | inactive |
